PREPL inh: human PREPL enzyme inhibition. inhibition, % at 5.96 µM. recombinant PREPL, fluorescence polarization activity-based probe. AID 2751. Q4J6C6. actives 0.68% (n = 320,000); in the data active means inhibition above about 43%;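 further: 0% = enzyme with DMSO and 100% = wells lacking enzyme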
GSTO1 inh: GSTO1 inhibition, counter-screen for RBBP9 inhibitors; actives 1.1% (n = 300,000); AID 1974; recombinant GSTO1, activity-based probe fluorescence polarization; inhibition, % at 5.96 µM;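 active means inhibition above the campaign mean inhibition plus 3 SD, cut at about 35% in these data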;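 further: 0% = GSTO1-1 with DMSO and 100% = wells lacking GSTO1-1 enzyme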
Fam108B inh: blocks mouse Fam108B hydrolase in RBBP9 counter-screen. recombinant Fam108B, FP-Rh probe fluorescence polarization. inhibition, % at 9.51 µM. actives 0.33% (n = 300,000). AID 1947;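 active means inhibition above the screen mean inhibition plus 3 SD, computed separately per campaign, cut at about 18% in these data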;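 further: inhibitors lower polarization as less probe binds the enzyme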
LYPLA2 counter: LYPLA2 (human) inhibition in PME1 counter-screen; O95372; recombinant LYPLA2, FP-Rh probe fluorescence polarization; inhibition, % at 5.9 µM; actives 0.38% (n = 320,000);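 active means inhibition above the screen-wide mean plus 3 SD, limit set per campaign, cut at about 26% in these data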;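 further: 0% = LYPLA2 with DMSO and 100% = wells lacking LYPLA2 enzyme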
Target sequence (O95372 whole entry, looked up): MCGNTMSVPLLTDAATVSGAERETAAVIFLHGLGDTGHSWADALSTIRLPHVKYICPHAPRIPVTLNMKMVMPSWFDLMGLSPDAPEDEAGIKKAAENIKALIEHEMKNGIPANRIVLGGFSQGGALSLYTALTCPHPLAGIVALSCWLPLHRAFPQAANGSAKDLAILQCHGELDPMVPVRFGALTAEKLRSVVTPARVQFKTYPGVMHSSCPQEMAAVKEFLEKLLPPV
PME-1 primary: blocks human protein phosphatase methylesterase 1 | Q9Y570 | recombinant PME-1, FP-Rh probe fluorescence polarization | inhibition, % at 5.9 µM | actives 0.53% (n = 320,000) | AID 2130;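 active means inhibition above the campaign mean of all compounds plus 3 SD, cut at about 26% in these data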;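 further: competitive labeling of PME-1 active site by serine hydrolase directed probe; 0% = PME-1 with DMSO and 100% = wells lacking PME-1 enzyme; inhibitors block probe labeling so polarization falls and inhibition rises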
Target sequence (Q9Y570 whole entry, looked up): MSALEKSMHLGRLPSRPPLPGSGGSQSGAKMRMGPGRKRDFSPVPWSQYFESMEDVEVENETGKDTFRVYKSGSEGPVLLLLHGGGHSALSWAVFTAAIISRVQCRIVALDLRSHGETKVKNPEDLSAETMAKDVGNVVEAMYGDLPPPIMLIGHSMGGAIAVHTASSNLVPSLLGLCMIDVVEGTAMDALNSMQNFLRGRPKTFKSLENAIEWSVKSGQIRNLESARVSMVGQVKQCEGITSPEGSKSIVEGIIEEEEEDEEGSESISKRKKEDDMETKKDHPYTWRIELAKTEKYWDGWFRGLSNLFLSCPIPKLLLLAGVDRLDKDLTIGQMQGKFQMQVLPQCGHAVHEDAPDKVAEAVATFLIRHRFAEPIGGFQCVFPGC
LYPLA1 inh: counter-screen for PME1 inhibitors: inhibitors of human LYPLA1. recombinant LYPLA1, FP-Rh probe fluorescence polarization. inhibition, % at 5.9 µM. actives 0.16% (n = 320,000). AID 2174;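 active means inhibition above the mean of all tested compounds plus 3 SD, set per campaign, cut at about 14% in these data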;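 further: inhibitors block serine hydrolase probe labeling of LYPLA1 so polarization falls; 0% = enzyme with DMSO and 100% = wells lacking LYPLA1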
Fam108b inh conf: confirmation of mouse Fam108b serine hydrolase inhibitors | shares compounds with Fam108B inh | recombinant Fam108b, FP-Rh probe fluorescence polarization | inhibition, % at 9.51 µM | actives 44% (n = 930);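 active means inhibition above a limit from the primary screen, the mean over all compounds plus 3 SD, cut at about 19% in these data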;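 further: 0% = median of active Fam108b wells and 100% = catalytically dead S170A mutant; inhibitors free the probe so polarization falls as inhibition rises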
Fam108b inh: inhibits mouse Fam108b in gel-based ABPP; AID 588649; actives 44% (n = 260); recombinant Fam108b, fluorophosphonate probe; shares compounds with Fam108B inh; inhibition, % at 20 µM; in the data active means inhibition above about 40%
* hit, by the source's call; nt = not tested or not shown. The list is not random: actives were taken first. Their share in the collection is about 1.9%.

SMILES	PREPL inh	GSTO1 inh	Fam108B inh	LYPLA2 counter	PME-1 primary	LYPLA1 inh	Fam108b inh conf	others
CC(=O)c1cccc(N=c2scc(-c3ccc(S(=O)(=O)N4CCOCC4)cc3)n2CCO)c1	15	1	4	-2	-2	-6	nt
CC1CC1C(=O)Nc1nc(-c2ccc(Cl)s2)cs1 (stereo not given)	1	4	20*	-11	0	-7	-5
CC1=NOC(=O)/C1=C\c1ccc(-c2cc(Cl)ccc2Cl)o1	1	6	6	0	-5	-5	nt
COc1cccc(CC(=O)Nc2cccc3ccccc23)c1	1	0	-2	3	0	-2	nt
CCc1cc(/C(Cc2ccc3ccccc3n2)=N\O)c(O)cc1O	28	8	25*	17	34*	8	30*
CCOC(=O)/C(C#N)=N/Nc1ccc(S(=O)(=O)N2CCc3ccccc32)cc1	4	-8	6	0	4	0	nt
CC(Sc1nnc(NC2CCCCC2)s1)C(=O)Nc1ccc2c(c1)C(=O)c1ccccc1C2=O (stereo not given)	15	-68	27*	-10	32*	-7	5
CC(=O)c1cccc(NS(=O)(=O)c2ccc(N/C=C\C(=O)c3ccc(F)cc3)cc2)c1	-30	-39	22*	-28	-15	-23	-6
O=C(Cc1cccc(NC(=O)C2CCN(C(=O)C3CCCCC3)CC2)c1)Nc1cccc(C(=O)N2CCCC2)c1	-1	nt	nt	2	7	1	nt
Cc1cccc(C(=O)Oc2ccc(/C=N/O)cc2)c1	11	13	2	3	-2	-2	nt
Cc1ccc(-c2ccc(/C=C3\C(=O)ON=C3c3ccccc3)o2)c([N+](=O)[O-])c1	14	31	22*	6	11	6	7
COc1ccccc1N1CC(C(=O)Nc2ccc(C)c(S(=O)(=O)N3CCOCC3)c2)CC1=O (stereo not given)	3	nt	nt	nt	nt	nt	nt
O=c1c2ccccc2c(C=NCCCN2CCOCC2)c(O)n1Cc1ccccc1	23	-1	-3	-2	3	1	nt
CC1=NOC(=O)/C1=C/c1ccc(-c2ccc(Cl)cc2)o1	-3	32	19*	11	-1	4	16
N#C/C(=N\Nc1cccc([N+](=O)[O-])c1)C(=O)c1ccc(Br)cc1	23	24	27*	7	29*	13	26*
COc1ccc(CN2C(=O)Cc3c2nc(N)c2c(N)nc(N4CCCCC4)c(C#N)c32)cc1	16	48*	2	-10	-2	-7	nt
Cc1noc(C)c1COC(=O)c1ccc(F)c(S(=O)(=O)N2CCOCC2)c1	4	nt	nt	3	3	2	nt
COc1ccc(/C=C2/SC(=S)N(CCC(=O)O)C2=O)cc1	30	15	3	-2	2	0	nt
N#C/C(=N\Nc1ccc(S(=O)(=O)N2CCc3ccccc32)cc1)C(N)=S	10	-16	22*	-11	12	-10	27*
O=c1c2ccccc2nc(SCc2ccc([N+](=O)[O-])cc2)n1-c1ccccc1	7	1	-7	-11	18	1	nt
COc1ccc(C2NN=C(c3ccc(C)cc3)S2)cc1 (stereo not given)	-19	2	-1	-5	-5	-3	nt
COC1CCCN(Cc2cn(C)nc2-c2ccc(Oc3ccccc3)cc2)C1 (stereo not given)	13	-7	1	6	-4	0	nt
CCCn1c(=N)n(CC(=O)c2ccc([N+](=O)[O-])cc2)c2ccccc21	17	11	24*	3	14	4	2
COc1ccc(NS(=O)(=O)c2cccc(C(=O)NNC(=O)c3ccc(=O)[nH]c3)c2)cc1	3	nt	nt	1	1	3	nt
COC(=O)c1ccc(N=C2SCC(=O)N2C)cc1	-6	2	2	6	-4	0	nt
SMILES	PREPL inh	GSTO1 inh	Fam108B inh	LYPLA2 counter	PME-1 primary	LYPLA1 inh	Fam108b inh conf	others
Cc1nc2ccccc2c(=O)n1N=C/C=C/c1ccccc1	nt	nt	nt	nt	nt	nt	nt	Fam108b inh=0
CC(C)(C)[C@H]1COC(=O)CC/C=C\C[C@H](CC(=O)N(CCO)Cc2ccccc2)C(=O)N1	14	nt	nt	nt	nt	nt	nt
CCNC(=S)N=Nc1c(O)[nH]c2ccc(C(C)C)cc12	7	-11	-5	-1	7	-1	nt
Cc1ccc(-c2cc(-c3ccco3)c3c(N)c(C(=O)NN)oc3n2)cc1	-2	29	30*	5	6	-4	13
C[C@@H]1O[C@@H](OC2C(O)C(OCCc3ccc(O)c(O)c3)OC(CO)C2OC(=O)/C=C/c2ccc(O)c(O)c2)[C@H](O)[C@H](O)[C@H]1O (stereo not given in full)	5	54*	1	3	-3	-1	nt
NS(=O)(=O)c1ccc(CCNC(=O)C(=O)C2C(=O)Nc3ccccc32)cc1 (stereo not given)	19	6	2	2	2	1	nt
Cc1ccc2c(N)[nH]nc2n1	3	9	0	-1	-9	2	nt
CCSC1=NSC2=NC(=O)/C(=C\c3coc4ccccc4c3=O)C(=N)N12	13	-44	43*	-12	-2	-11	47*	Fam108b inh=0
C1=C(CCNc2ncnc3c2[nH]c2ccccc23)CCCC1	34	-1	21*	-8	45*	-10	8
NC(=O)Nc1ccccc1C(=O)N1CCC(O)(c2ccc(Cl)cc2)CC1	-11	0	43*	-3	6	-3	1
CSc1ccccc1C(=O)C1CCCN(S(=O)(=O)c2c(C)noc2C)C1 (stereo not given)	-3	-1	6	3	3	1	nt
O=C(CSc1nnc(Cc2csc(Nc3cccc(Cl)c3)n2)o1)N1CCc2ccccc21	19	-1	19*	-9	7	-12	-13
CCN(CC)c1ccc(/C=N/NC(=O)c2cccc(S(=O)(=O)Nc3ccccc3OC)c2)c(O)c1	19	-54	58*	4	45*	-7	7
O=C(c1ccccc1)c1ccc(CN2C(=O)c3ccccc3C2=O)o1	10	-1	0	6	7	3	nt
Cc1ccc(NS(=O)(=O)c2cc([N+](=O)[O-])ccc2NNC(=S)Nc2cccc(Cl)c2)c(C)c1	10	-60	30*	7	25	-14	18
C/C(=N\NC(=O)c1ccccc1[N+](=O)[O-])c1ccc(Br)s1	-8	-1	1	0	8	-2	nt
CCCCCC(=O)Nc1cccc(C2=NOC3(C2)C[C@H](C(N)=O)N(C(=O)c2ccccc2C(=O)c2ccccc2)C3)c1 (stereo not given in full)	19	5	0	-5	2	-4	nt
CC1=C(C(=O)OCc2ccc3c(c2)OCO3)C(c2cccc([N+](=O)[O-])c2)NC(=O)N1 (stereo not given)	-4	-31	-8	-5	-1	-4	nt
CC1=NN(CCC#N)C(=O)/C1=C/c1ccc(N(C)C)cc1	2	23	2	9	-1	1	nt
O=[N+]([O-])c1ccc2nc(-c3ccc(Cl)cc3)[nH]c2c1	18	-8	20*	-12	-11	-10	6
